The nature of test [1]: qHTS assay to identify small molecule agonists of the hypoxia (HIF-1) signaling pathway - cell viability counter screen (AID 1224844; calls by dose curve; note: nearly all actives have a fitted effect of over 50% in size; note: potency is the fitted concentration of half-maximal effect). The method in brief:
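Luminescent ATP content (CellTiter-Glo, 30 min, room temperature) served as the viability measure in HRE-bla ME-180 cells exposed to compounds for 17 hrs in low-serum medium (0.5% dialyzed FBS).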

Test [2] is described as follows: qHTS assay to identify small molecule agonists of H2AX (AID 1224845; active = well fitted activation curve with a large enough effect in the signal ratio in the repeat runs, not every such curve was filed as active; the % refers to the signal ratio). The method in brief: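 Wild-type CHO-K1 cells, plated overnight, exposed 3hr at 37C to 15 concentrations (0.76% DMSO final). Lysed, then HTRF anti-pH2AX (S139) cryptate and anti-H2AX-d2 antibodies, 24 hr room temperature; 665/620 nm emission read.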
On the technique in general: Quantitative high-throughput screening tests each substance at several concentrations.

Test [3] can be described thus: qHTS assay to identify small molecule agonists of the hypoxia (HIF-1) signaling pathway (AID 1224846; active = well fitted activation curve with a large enough effect in the signal ratio in the repeat runs, not every such curve was filed as active; the % refers to the signal ratio). In short, it runs like this:
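Measured by blue/green FRET after loading CCF4-AM: beta-lactamase expressed from a hypoxia response element in ME-180 cells. Test agents were delivered in DMSO and left 17 hrs; cells had been plated 5 hrs earlier in low-serum (0.5% dialyzed FBS) medium.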

Test [4] is described as follows: qHTS assay to identify small molecule agonists of H2AX - cell viability counter screen (AID 1224847; calls by dose curve; note: top concentration of the series differs between compounds; nearly all actives have a fitted effect of over 30% in size). The method in brief:
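Counter-screen for viability: CellTiter-Glo ATP luminescence read after 3 h compound treatment (15-point titration, 0.76% DMSO final) of CHO-K1 cells at 37C, with 30 min room-temperature reagent incubation.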

Test [5] is described as follows: qHTS assay to identify small molecule agonists of the estrogen related receptor (ERR) signaling pathway from Tox21 library (AID 1224849; calls by dose curve; note: nearly all actives have a fitted effect of over 15% in size). Particulars: ERR reporter cell line, ONE-Glo luciferase, 18 h. The method in brief: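 We plated ERR reporter cells, waited 6 h, added compounds in DMSO by pin tool and incubated them 18 h at 37 C. ONE-Glo was then added and luminescence read after 30 min.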

Test [6] is described as follows: qHTS RealTime-Glo MT Cell Viability Assay in HepG2 cells - 24 hour (AID 1224867). Note: nearly all actives have a fitted effect of over 50% in size. The method in brief:
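HepG2 cells were seeded at 600 cells/well together with NanoLuc luciferase and a cell-permeant prosubstrate, preincubated 5 h at 37 C/5% CO2, then pin-dosed with compounds in DMSO. Nonlytic luminescence from viable cells was read at each time point.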

The nature of test [7]: qHTS RealTime-Glo MT Cell Viability Assay in HEK293 cells - 32 hour (AID 1224868). Note: top concentration of the series differs between compounds; nearly all actives have a fitted effect of over 50% in size. In short, it runs like this: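 HEK293 cells were seeded at 600 cells/well together with NanoLuc luciferase and cell-permeant prosubstrate, preincubated 5 h at 37 C/5% CO2, then given compound in DMSO by pintool. Luminescence from viable-cell prosubstrate reduction was read repeatedly over 40 h.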

Test [8] is described as follows: A CellTox Green Cytotoxicity Assay to monitor cytotoxicity in HEK293 cells - 0 hour (AID 1224869). Note: nearly all actives have a fitted effect of over 50% in size. In short, it runs like this: (§1)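 Each value comes from one timepoint of a single continuous run in which HEK293 cells with CellTox Green were exposed to compound for up to 40 h at 37 C, dye fluorescence rising with cell death.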
Test [9] is described as follows: qHTS RealTime-Glo MT Cell Viability Assay in HepG2 cells - 40 hour (AID 1224870). Note: nearly all actives have a fitted effect of over 50% in size. In short, it runs like this: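 HepG2 cells (600/well) mixed with RealTime-Glo MT reagent, settled 5 h at 37 C/5% CO2 before compound addition. Nonlytic NanoLuc luminescence from viable-cell prosubstrate reduction read repeatedly during 40 h treatment at 37 C.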
Test [10] can be described thus: A CellTox Green Cytotoxicity Assay to monitor cytotoxicity in HEK293 cells - 40 hour (AID 1224871). Note: nearly all actives have a fitted effect of over 45% in size. The method in brief: as §1

Molecules are shown by their SMILES. “And” between values parts separate entries of the source, which are not always exact repeats. Identical values can stand only once. Records with an inconclusive call do not appear. Some compounds were tested as several samples or in several runs, with calls that do not always agree. The source made the active and inactive calls. Unless noted, calls come from the whole dose curve; as a rule, active = well fitted curve in the direction sought with a large enough effect in the repeat runs; inconclusive = weak or mixed curves; inactive = no such curve, though single readings can be large; an effect the other way counts as inactive or inconclusive.
% is set by controls: 0 for no effect and ±100 for the full control effect.

For the compound `C=CC#N`, the Potency entry in test [1], in [2], in test [4], in [7], in [8] and in test [10] was “inactive” each time. For the same compound, the compound was classed as inactive in test [3], in test [6] and in test [9]. Moreover, the activity change, positive = activation in test [5] (at 92.4 µM (top of the series)) was 0.57% (inactive) and 1.17% (inactive).
With `COC(=O)Nc1cccc(OC(=O)Nc2cccc(C)c2)c1`, the Potency result in [1], in test [2], in test [4], in [7], in test [8] and in [10] was “inactive” in each case. Besides, the result in [3], in test [6] and in test [9] was inactive. The activity change, positive = activation in [5] (at 92.4 µM (top of the series)) was 26.6% (active) and 34.9% (active).
With `O=P1(NCCCl)OCCCN1CCCl` (stereo unspecified), the Potency entry in test [1], in test [2], in test [4], in [7], in test [8] and in test [10] was “inactive” throughout. The outcome in test [3], in [6] and in test [9] was inactive. Also, the activity change, positive = activation is -0.35% (inactive) in test [5] (at 42.5 µM (top of the series)); 5.99% (inactive) and 1.11% (inactive) in [5] (at 92.4 µM (top of the series)).
`CNC(=O)O/N=C/C(C)(C)S(C)=O` (stereo unspecified): the Potency entry in test [1], in test [2], in test [4], in [7], in [8] and in test [10] was “inactive” throughout. For the same compound, the call in [3], in [6] and in [9] was inactive.
On to `O=C/C=C/c1ccccc1`, for which the Potency entry in test [1], in [2], in [4], in [7], in [8] and in test [10] was “inactive” each time. In addition, the result in test [3], in test [6] and in [9] was inactive.
Take `COP(=S)(OC)Oc1ccc(SC)c(C)c1`: the Potency result in test [1], in [2], in test [4], in test [7], in [8] and in [10] was “inactive” throughout. The result in test [3], in [6] and in [9] was inactive.
Consider `Nc1ncc([N+](=O)[O-])s1`, for which the Potency entry in test [1], in test [2], in test [4], in test [7], in test [8] and in test [10] was “inactive” throughout. Further, the result in [3], in [6] and in test [9] was inactive. The activity change, positive = activation in [5] (at 92.4 µM (top of the series)) was 2.32% (inactive) and 6.46% (inactive).
For `Cc1ccc(N=C=O)cc1N=C=O`, the Potency in test [1] is 24.5 µM (active) and inactive. In addition, the Potency entry in [2], in [4], in test [7], in test [8] and in test [10] was “inactive” in each case. Besides, the result in [3], in test [6] and in test [9] was inactive. For the same compound, the activity change, positive = activation in [5] (at 92.4 µM (top of the series)) was 1.23% (inactive) and -0.244% (inactive) and 4.95% (inactive).
Consider `CNCC(O)c1ccc(O)cc1` (stereo unspecified), for which the Potency entry in test [1], in [2], in test [4], in test [7], in test [8] and in test [10] was “inactive” in each case. Moreover, the compound was classed as inactive in [3], in test [6] and in [9]. Moreover, the activity change, positive = activation is 12.7% (inactive) in [5] (at 42.5 µM (top of the series)) and 2.21% (inactive) in test [5] (at 92.4 µM (top of the series)).
In the case of `Cc1cccc(C)c1NC(=O)CN1CCCC1=O`, the Potency entry in test [1], in [2], in test [4], in test [7], in [8] and in test [10] was “inactive” throughout. The outcome in [3], in [6] and in test [9] was inactive.
On to `CNC(=O)O/N=C(\SC)C(=O)N(C)C`, for which the Potency result in [1], in test [2], in test [4], in test [7], in [8] and in test [10] was “inactive” throughout. Besides, the compound was classed as inactive in test [3], in test [6] and in [9].
As for `Cc1cc(O)ccc1Cl`, the Potency result in [1], in test [2], in test [4], in test [7], in test [8] and in [10] was “inactive” throughout. Further, the result in test [3], in test [6] and in test [9] was inactive. The activity change, positive = activation was 6.83% (inactive) in [5] (at 42.5 µM (top of the series)); 0.807% (inactive) and 6.83% (inactive) in test [5] (at 92.4 µM (top of the series)).
With `CN(C)C(=O)C(c1ccccc1)c1ccccc1`, the Potency result in test [1], in test [2], in test [4], in test [7], in test [8] and in [10] was “inactive” in each case. The compound was called inactive in test [3], in test [6] and in test [9].
For `CCNc1nc(Cl)nc(NC(C)C)n1`, the Potency entry in test [1], in test [2], in [4], in test [7], in test [8] and in [10] was “inactive” throughout. Further, the compound was called inactive in [3], in [6] and in [9]. In addition, in test [5] (at 92.4 µM (top of the series)), the activity change, positive = activation was -5.74% (inactive) and -1.44% (inactive).
On to `OCCCCO`, for which the Potency result in test [1], in test [2], in test [4], in test [7], in [8] and in test [10] was “inactive” in each case. In addition, the result in [3], in test [6] and in test [9] was inactive. In addition, the activity change, positive = activation in test [5] (at 92.4 µM (top of the series)) is 2.81% (inactive) and 0.133% (inactive).
Turning to `Cc1cccc(N)c1C`, the Potency entry in [1], in test [2], in test [4], in [7], in test [8] and in test [10] was “inactive” each time. The compound was called inactive in test [3], in [6] and in test [9].
Turning to `O=S(=O)(O)OOS(=O)(=O)O`, the Potency result in test [1], in test [2], in test [4], in test [7], in [8] and in test [10] was “inactive” in each case. The call in test [3], in test [6] and in test [9] was inactive.
Consider `O=[N+]([O-])c1cc([As](=O)(O)O)ccc1O`, for which the Potency entry in [1], in test [2], in [4], in test [7], in test [8] and in test [10] was “inactive” each time. The call in test [3], in [6] and in test [9] was inactive. The activity change, positive = activation in test [5] (at 42.5 µM (top of the series)) was -1.93% (inactive); in test [5] (at 92.4 µM (top of the series)), -21.2% (inactive) and 4.02% (inactive).
In the case of `O=C(O)Cc1ccccc1`, the Potency result in test [1], in [2], in test [4], in test [7], in test [8] and in test [10] was “inactive” in each case. Further, the outcome in [3], in [6] and in [9] was inactive. The figures for the activity change, positive = activation in [5] (at 42.5 µM (top of the series)) and in [5] (at 92.4 µM (top of the series)) were -0.0869% (inactive) and -3.48% (inactive), respectively.
As to `Nc1ccc(N)cc1`, the Potency entry in test [1], in test [2], in test [4], in [7], in test [8] and in test [10] was “inactive” throughout. Also, the compound was classed as inactive in test [3], in [6] and in test [9].
As to `CC(C)(C)C(=O)CCl`, the Potency entry in test [1], in test [2], in test [4], in test [7], in test [8] and in test [10] was “inactive” throughout. Also, the compound was called inactive in [3], in [6] and in test [9]. Further, the activity change, positive = activation in [5] (at 92.4 µM (top of the series)) was 2.78% (inactive) and 6.55% (inactive).

For the origin of these results see PubChem BioAssay (Tox21).
